The text below walks through data of PubChem BioAssay (NCATS).

Inconclusive results are not listed. Some compounds were tested as several samples or in several runs, with calls that do not always agree. The source made the active and inactive calls. Unless noted, calls follow the shape of the dose curve; as a rule, active = well fitted curve in the direction sought with a large enough effect; inconclusive = small, poorly fitted or top-dose-only effect, or another doubt; inactive = no such curve, though single readings can be large; an effect the other way counts as inactive or inconclusive.

Test [1] has as its target Phospholipid hydroperoxide glutathione peroxidase GPX4 (Homo sapiens) (UniProt P36969). Briefly: Primary qHTS Assay for Inhibitors of Recombinant Selenoprotein Glutathione Peroxidase 4 (GPX4) (AID 1845192). Also: % is scaled to controls: 0 for no effect and ±100 for the full control effect; nearly all actives have a fitted effect of over 65% in size. In short, it runs like this:
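NADPH consumption, followed by fluorescence at 340/450 nm between 0 and 15 min, reports GPX4 activity via coupled glutathione reductase (100 nM). Enzyme 200 nM was pre-exposed to compound 30 min; 0.5 mM cumene hydroperoxide and 1 mM GSH served as substrates.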
For orientation: Quantitative high-throughput screening tests each substance at several concentrations.

Test [2] addresses Cytochrome P450 2C9 (Homo sapiens) (UniProt P11712). Nature of the test: qHTS for inhibitors of CYP2C9 against the NCATS DSHEA and TCM libraries (AID 1919973).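 Also: luminogenic pro-luciferin CYP2C9 substrate turned into luciferin with NADPH regeneration; % is scaled to controls: 0 for no effect and ±100 for the full control effect.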 In short, it runs like this:
(§1)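 Luminescent P450-Glo readout. Enzyme plus pro-luciferin substrate in manufacturer buffer (typically 100 mM KPO4); 15 min RT preincubation; 1x NADPH regenerating system, 30-45 min RT in the dark; detection reagent 30 min.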

In test [3] the target is Cytochrome P450 2C19 (Homo sapiens) (UniProt P33261). Briefly: qHTS for inhibitors of CYP2C19 against the NCATS DSHEA and TCM libraries (AID 1919974).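 Also: luminescence from luciferin released by CYP2C19 oxidation of a pro-luciferin substrate; % is scaled to controls: 0 for no effect and ±100 for the full control effect.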 In short, it runs like this:
as §1

The target in test [4] is Nuclear receptor subfamily 1 group I member 2 (Homo sapiens) (UniProt O75469). Nature of the test: Dual reporter qHTS for agonist of Pregnane X Receptor (hPXR) against the NCATS DSHEA and TCM libraries: Luminescence readout (AID 1920059). Also: 0% is about no effect. Summed up: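 Luminescent PXR reporter read (ONE-Glo) after a CellTiter-Fluor viability read, following 24 h, 37C treatment of HepG2 cells stably carrying hPXR-Luc.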

Test [5] shares this target. Nature of the test: Dual reporter qHTS for antagonist of Pregnane X Receptor (hPXR) against the NCATS DSHEA and TCM libraries: Luminescence Readout (AID 1920060).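 Also: HepG2 cells carrying hPXR luciferase reporter stimulated with rifampicin at 2 µM; 0% is about no effect.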 In short, it runs like this: (§2)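 hPXR-Luc HepG2 cells exposed 24 h at 37 C to compounds with 2 uM rifampicin in antagonist mode; luciferase luminescence measured by ONE-Glo, with CellTiter-Fluor viability read beforehand.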

Test [6] can be described thus: Dual reporter qHTS for antagonist of Pregnane X Receptor (hPXR) against the NCATS DSHEA and TCM libraries: Fluorescence Readout (AID 1920061). Also: 0% is about no effect. In short, it runs like this: as §2
A short description of test [7]: qHTS for differential inhibitors of proliferation of Plasmodium falciparum line 7G8 (AID 1815).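 Also: potency is read from the fitted curve at half-maximal effect; parasite growth measured after three days of incubation.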
A short description of test [8]: qHTS for differential inhibitors of proliferation of Plasmodium falciparum line GB4 (AID 1816).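 Also: potency is read from the fitted curve at half-maximal effect; parasite growth measured after 72 h incubation.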 The note with it: Potency: Plasmodium falciparum GB4 proliferation inhibition.
The nature of test [9]: qHTS for differential inhibitors of proliferation of Plasmodium falciparum line D10 (AID 1877).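 Also: potency is read from the fitted curve at half-maximal effect; parasites grown with compound for 72 h before DNA staining.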
A short description of test [10]: qHTS for differential inhibitors of proliferation of Plasmodium falciparum line Dd2 (AID 1882). Also: potency is read from the fitted curve at half-maximal effect; nearly all actives have a fitted effect of over 65% in size. The conditions noted are these: Potency: Plasmodium falciparum Dd2 proliferation inhibition. Summed up:
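SYBR Green I DNA fluorescence read-out, ex 485/em 535 nm. Signals were normalized to 0.29 uM artemisinin and DMSO wells, then corrected using vehicle-only plates flanking each stack. Parasite growth ran 72 h in erythrocytes before lysis.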

A short description of test [11]: Validation screen for inhibitors of Lassa infection (AID 463096; calls by dose curve; also: % is scaled to controls: 0 for no effect and ±100 for the full control effect).
The nature of test [12]: Quantitative high throughput screen for delayed death inhibitors of the malarial parasite plastid, 96 hour incubation (AID 488745). Also: potency is read from the fitted curve at half-maximal effect; nearly all actives have a fitted effect of over 70% in size. In short, it runs like this:
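P. falciparum carrying an integrated firefly luciferase reporter, grown in erythrocytes (2% hematocrit, 0.1% parasitemia final) in RPMI 1640/0.5% Albumax, was exposed to compound for 96 h (two generations) at 37 C, 5% CO2. Luminescence decrease indicated growth inhibition.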

For test [13], the target named is Alpha-galactosidase (Coffea arabica) (UniProt Q42656). Nature of the test: Counterscreen for Glucocerebrosidase Inhibitors: qHTS Assay for Coffee Bean alpha-Galactosidase at pH 4.5 (AID 957).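 Also: plate controls were enzyme alone for no effect and no enzyme for full effect.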 In short, it runs like this: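 Green coffee bean enzyme (2 nM final) was incubated with compounds (0.7 nM to 77 uM) and 4-methylumbelliferyl alpha-D-galactopyranoside (80 uM final) in 50 mM citric acid, 0.005% Tween-20, pH 4.5, 20 min at room temperature; AC50 from Hill fits.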
On the technique in general: Counterscreens check selectivity or assay interference.

For test [14] the target is unchanged. Nature of the test: Counterscreen for Glucocerebrosidase Inhibitors: qHTS Assay for Coffee Bean alpha-Galactosidase at pH 5.9 (AID 998).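 Also: plate controls were uninhibited enzyme for no effect and no-enzyme basal signal for full effect.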 In short, it runs like this:
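Compounds were titrated from 0.7 nM to 77 uM against green coffee bean alpha-galactosidase (2 nM) using 80 uM fluorogenic 4-methylumbelliferyl substrate. After 20 min at room temperature, reactions were stopped at pH 10 and read by fluorescence.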

Test [15] can be described thus: High Content Imaging Cell-Based qHTS for Inhibitors of the mTORC1 Signaling Pathway in MEF (Tsc2-/-, p53-/-) Cells (AID 2666).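 Also: percent of cells scored positive for phospho-rpS6 Ser235/236 immunostaining by imaging; potency is read from the fitted curve at half-maximal effect.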 In short, it runs like this:
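Cells were plated, dosed with compound after 24 hrs, and incubated another 24 hrs at 37 degree Celsius. Fixed cells were immunostained for phospho-rpS6 Ser235/236 and counterstained, and the normalized signal was scored as % active cells against rapamycin and DMSO controls.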

Test [16] concerns the target M-phase phosphoprotein 8 (Homo sapiens) (UniProt Q99549). Briefly: qHTS Validation Assay for Inhibitors for MPP8 Chromodomain Interactions with Methylated Histone Tails (AID 488949). Also: nearly all actives have a fitted effect of over 55% in size. Also: potency is read from the fitted curve at half-maximal effect. In short, it runs like this: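 AlphaScreen proximity signal from streptavidin donor and Ni-chelate acceptor beads (10 ug/mL each) reported binding of MPP8 to trimethyl-K9 H3(1-18) peptide, both at 50 nM. The complex formed 30 min before a 30 min compound exposure at room temperature, in PBS pH 7.4.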

Test [17] deals with Chromobox protein homolog 1 (Homo sapiens) (UniProt P83916). Nature of the test: qHTS Validation Assay for Inhibitors of HP1-beta Chromodomain Interactions with Methylated Histone Tails (AID 488953). Also: potency is read from the fitted curve at half-maximal effect; nearly all actives have a fitted effect of over 50% in size. In short, it runs like this: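 HP1-beta (50 nM) was preincubated 30 min at room temperature with biotinylated H3(1-18)K9me3 peptide (50 nM) in PBS pH 7.4, 0.01% Tween-20, then with compounds 30 min. AlphaScreen signal was read after streptavidin donor/nickel chelate acceptor beads (10 ug/mL final).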

A short description of test [18]: Validation screen for small molecules that induce genotoxicity in human embryonic kidney (HEK293T) cells expressing luciferase-tagged ELG1 (AID 493106). Also: 0% is about no effect. In short, it runs like this:
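HEK293T cells expressing luciferase-tagged ELG1 were exposed to compound or DMSO vehicle for 16 hr at 37 °C, 5% CO2. Genotoxic stress raises ELG1 levels, so increased luciferase signal after ONE-Glo addition and 30 min at room temperature marks hits.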

A short description of test [19]: Inducers of the Endoplasmic Reticulum Stress Response (ERSR) in human glioma: Validation (AID 504836). Also: 0% is about no effect. Summed up:
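ERSR induction read as luciferase luminescence (Bright-Glo, 10 min at room temperature) in stably transfected human U87-MG glioma cells exposed to compounds for 16 h, using GRP78 as sensor.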

Test [20] in a line: qHTS profiling for inhibitors of Plasmodium falciparum proliferation (AID 504749).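 Also: 0% = DMSO vehicle and full inhibition = artemisinin control; nearly all actives have a fitted effect of over 60% in size.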 The conditions noted are these: P. falciparum in erythrocytes, SYBR Green DNA, 72 h, at 28.7 µM (top of the series). In short, it runs like this:
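Three-day growth assay of blood-stage parasites in erythrocytes (0.3% parasitemia, 2.5% hematocrit) at 37 C, 5% CO2, quantified by SYBR Green DNA staining after overnight detergent lysis.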

Chain of M-phase phosphoprotein 8 (Homo sapiens) (Q99549 whole entry, looked up): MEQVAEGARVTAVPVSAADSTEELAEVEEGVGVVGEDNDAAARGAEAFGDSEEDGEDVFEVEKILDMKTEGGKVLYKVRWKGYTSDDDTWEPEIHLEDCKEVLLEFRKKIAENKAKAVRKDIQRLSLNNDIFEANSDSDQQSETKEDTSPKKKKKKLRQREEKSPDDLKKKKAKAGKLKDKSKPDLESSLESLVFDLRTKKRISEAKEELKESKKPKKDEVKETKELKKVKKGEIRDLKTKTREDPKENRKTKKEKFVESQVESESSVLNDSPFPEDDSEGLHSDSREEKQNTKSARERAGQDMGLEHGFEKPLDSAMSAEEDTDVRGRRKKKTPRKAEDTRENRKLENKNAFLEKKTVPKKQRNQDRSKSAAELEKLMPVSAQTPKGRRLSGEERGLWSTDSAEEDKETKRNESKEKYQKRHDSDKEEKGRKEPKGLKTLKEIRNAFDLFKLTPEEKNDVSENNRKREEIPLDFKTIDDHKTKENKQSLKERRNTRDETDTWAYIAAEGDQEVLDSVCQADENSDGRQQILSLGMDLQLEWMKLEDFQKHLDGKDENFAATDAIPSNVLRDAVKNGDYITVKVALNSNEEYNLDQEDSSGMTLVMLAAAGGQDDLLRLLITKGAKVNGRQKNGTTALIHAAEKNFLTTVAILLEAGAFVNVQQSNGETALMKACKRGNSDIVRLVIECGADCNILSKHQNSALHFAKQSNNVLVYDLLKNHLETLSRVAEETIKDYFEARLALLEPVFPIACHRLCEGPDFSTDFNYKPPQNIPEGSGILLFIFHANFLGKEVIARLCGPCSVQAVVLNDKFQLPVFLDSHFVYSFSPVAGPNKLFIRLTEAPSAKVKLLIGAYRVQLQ
Chain of Alpha-galactosidase (Coffea arabica) (Q42656 whole entry, looked up): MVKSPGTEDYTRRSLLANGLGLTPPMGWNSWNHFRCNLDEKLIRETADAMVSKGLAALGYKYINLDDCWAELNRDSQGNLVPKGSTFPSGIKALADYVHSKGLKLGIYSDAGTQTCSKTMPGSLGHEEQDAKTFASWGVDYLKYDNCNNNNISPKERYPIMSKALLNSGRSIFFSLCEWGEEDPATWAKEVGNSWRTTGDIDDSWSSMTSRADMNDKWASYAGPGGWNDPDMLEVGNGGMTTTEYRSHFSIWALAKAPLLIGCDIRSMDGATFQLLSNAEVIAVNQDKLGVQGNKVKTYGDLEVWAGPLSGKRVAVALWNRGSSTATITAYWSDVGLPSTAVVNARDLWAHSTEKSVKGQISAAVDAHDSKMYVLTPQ
Chain of Nuclear receptor subfamily 1 group I member 2 (Homo sapiens) (O75469 whole entry, looked up): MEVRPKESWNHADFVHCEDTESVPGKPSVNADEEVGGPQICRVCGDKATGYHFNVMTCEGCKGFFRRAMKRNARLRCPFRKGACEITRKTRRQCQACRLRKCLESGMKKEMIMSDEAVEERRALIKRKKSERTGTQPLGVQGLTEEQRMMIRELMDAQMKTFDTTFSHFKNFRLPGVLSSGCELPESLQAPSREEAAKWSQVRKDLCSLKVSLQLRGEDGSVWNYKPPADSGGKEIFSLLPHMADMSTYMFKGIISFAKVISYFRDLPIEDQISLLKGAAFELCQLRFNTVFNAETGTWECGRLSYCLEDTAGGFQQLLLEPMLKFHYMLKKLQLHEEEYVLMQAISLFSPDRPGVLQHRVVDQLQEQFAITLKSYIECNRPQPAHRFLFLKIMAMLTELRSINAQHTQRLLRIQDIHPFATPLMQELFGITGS
Chain of Chromobox protein homolog 1 (Homo sapiens) (P83916 whole entry, looked up): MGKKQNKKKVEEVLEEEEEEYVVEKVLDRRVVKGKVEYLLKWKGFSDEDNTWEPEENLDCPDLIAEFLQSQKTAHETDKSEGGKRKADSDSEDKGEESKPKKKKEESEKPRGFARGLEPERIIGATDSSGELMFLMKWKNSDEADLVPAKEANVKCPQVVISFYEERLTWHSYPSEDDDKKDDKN
Chain of Phospholipid hydroperoxide glutathione peroxidase GPX4 (Homo sapiens) (P36969 whole entry, looked up): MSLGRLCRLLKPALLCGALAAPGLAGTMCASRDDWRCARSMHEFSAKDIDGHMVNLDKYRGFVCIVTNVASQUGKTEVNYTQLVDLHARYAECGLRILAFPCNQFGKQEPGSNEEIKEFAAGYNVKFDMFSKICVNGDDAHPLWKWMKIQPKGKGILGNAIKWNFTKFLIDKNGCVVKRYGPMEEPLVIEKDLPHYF
Chain of Cytochrome P450 2C9 (Homo sapiens) (P11712 whole entry, looked up): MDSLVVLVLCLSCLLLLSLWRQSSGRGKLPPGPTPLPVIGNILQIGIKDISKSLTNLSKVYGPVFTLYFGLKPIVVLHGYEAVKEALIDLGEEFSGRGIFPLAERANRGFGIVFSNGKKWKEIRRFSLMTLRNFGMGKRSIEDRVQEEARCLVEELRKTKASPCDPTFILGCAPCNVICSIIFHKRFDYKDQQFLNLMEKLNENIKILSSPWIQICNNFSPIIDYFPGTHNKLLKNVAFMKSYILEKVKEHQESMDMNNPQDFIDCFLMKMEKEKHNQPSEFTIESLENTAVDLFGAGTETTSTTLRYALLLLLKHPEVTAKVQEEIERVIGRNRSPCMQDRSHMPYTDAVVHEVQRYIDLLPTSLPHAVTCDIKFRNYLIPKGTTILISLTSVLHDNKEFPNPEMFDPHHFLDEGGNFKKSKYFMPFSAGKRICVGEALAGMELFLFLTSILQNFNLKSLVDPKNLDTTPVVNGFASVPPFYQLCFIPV
Chain of Cytochrome P450 2C19 (Homo sapiens) (P33261 whole entry, looked up): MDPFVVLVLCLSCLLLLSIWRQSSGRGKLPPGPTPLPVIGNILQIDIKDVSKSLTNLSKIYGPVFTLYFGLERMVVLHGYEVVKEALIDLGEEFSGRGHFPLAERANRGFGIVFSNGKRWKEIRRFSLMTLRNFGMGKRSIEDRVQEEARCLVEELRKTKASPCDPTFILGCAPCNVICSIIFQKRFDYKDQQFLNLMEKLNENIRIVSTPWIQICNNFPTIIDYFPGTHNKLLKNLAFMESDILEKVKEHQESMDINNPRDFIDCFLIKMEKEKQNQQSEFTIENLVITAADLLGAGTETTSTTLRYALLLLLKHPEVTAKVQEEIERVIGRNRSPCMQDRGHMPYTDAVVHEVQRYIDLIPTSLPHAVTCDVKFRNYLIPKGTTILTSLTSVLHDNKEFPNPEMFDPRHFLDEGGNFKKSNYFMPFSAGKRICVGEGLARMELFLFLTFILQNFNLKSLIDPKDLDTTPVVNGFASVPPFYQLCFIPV

For `CN1[C@@H]2CC(O)C[C@H]1[C@@H]1O[C@@H]12` (stereo not given in full), the Potency result in test [1] is “inactive”.

For the compound `O=S(=O)(O)O`, the Potency entry in test [2], in test [3] and in [4] was “inactive” each time. Moreover, the outcome in [5] and in test [6] was inactive.

Consider `CN1C[C@H](C(=O)N[C@]2(C)O[C@@]3(O)C4CCCN4C(=O)[C@H](Cc4ccccc4)N3C2=O)C[C@@H]2c3cccc4[nH]cc(c34)C[C@H]21` (stereo not given in full), for which the Potency in [7] was 0.224 µM (active); in test [8] it was 2.24 µM (active); in test [9], 4.47 µM (active); in [10], 2.51 µM (active). Moreover, the Potency entry in [11] is “inactive”.

`CC(=O)O[C@H]1C[C@@H]2CCC3C(CC[C@@]4(C)[C@H]3C[C@H]([N+]3(C)CCCCC3)[C@@H]4OC(C)=O)[C@@]2(C)C[C@@H]1[N+]1(C)CCCCC1` (stereo not given in full): the Potency result in [11] was “inactive”. Further, in test [12], the Potency is 13.1 µM (active).

For `COC1=CC(=O)O[C@@H](/C=C/c2ccc3c(c2)OCO3)C1`, the Potency entry in test [4] was “inactive”. In addition, the call in [5] and in test [6] was inactive.

With `S=C(S)N1CCCC1`, the outcome in test [13], in test [14], in [18] and in [19] was inactive. In addition, the Potency in [7] was 2.82 µM (active); in test [8], 2.82 µM (active); in test [10] it was 7.94 µM (active); in [15], 2.61 µM (active); in test [12], 5.86 µM (active); in [17] it was 44.7 µM (active). Also, the Potency entry in test [16] was “inactive”.

Consider `COc1cc(OC)c(/C=C2/C(=O)Nc3ccccc32)c(OC)c1`, for which the result in [13], in [14], in test [18] and in test [19] was inactive. Also, the Potency is 12.6 µM (active) and inactive in test [16]; 31.6 µM (active) in test [17].

As to `C[C@]12CC[C@H]3[C@@H](CCC4=CC(=O)CC[C@@]43C)[C@@H]1CC[C@@H]2O`, the activity, negative = inhibition in test [20] (parasite line A) is -11.8% (inactive); in test [20] (parasite line B) it was -14.6% (inactive).
